Sampled rows, rich in hits. Any-hit rate of the full collection: about 19%.
DT40 TDP1 no CPT – qHTS for Inhibitors of human tyrosyl-DNA phosphodiesterase 1 (TDP1): qHTS in cells in absence of CPT. DT40 Tdp1-/- hTDP1 cells, no CPT, ATP luminescence, 48 h. Potency, µM (series often up to 46.2 µM), for the others: top-dose activity change, negative = growth inhibition, hits mostly inhibitors. 420,000 compounds, 15% hits; note: potency is the fitted concentration of half-maximal effect; % is set by controls: 0 for no effect and ±100 for the full control effect; nearly all actives have a fitted effect of over 55% in size
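Seeded 400 DT40-hTDP1 cells/well (vehicle DMSO, no 20 nM CPT); pinned compounds; ≥48 hr at 37 °C; CellTiter-Glo luminescence as viability measure.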
TGFb inhibitor – inhibitors of TGF-b signaling | HepG2 CAGA-GFP TGF-b/SMAD3 reporter, GFP fluorescence, 18 h; TGF-beta stimulated, 500 pg/mL final | Potency, µM (titrated, usually from 46.1 µM), inactives show at the top dose activity, negative = inhibition, hits mostly inhibitors | 410,000 compounds, 1.2% hits | AID 588855; note: potency is the fitted concentration of half-maximal effect; % is set by controls: 0 for no effect and ±100 for the full control effect; nearly all actives have a fitted effect of over 65% in size
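Using HEPG2 CAGA-GFP reporter cells at 1000 cells/well, we pinned test compounds, stimulated with recombinant TGF-beta (500 pg/mL final) and measured total well GFP after 18 h.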
IL1B secr inh – inflammasome signaling inhibition, IL-1 beta readout; THP-1 LPS/ATP IL-1B secretion, AlphaLISA, 16 h; active compounds read low; activity change, % at 57.5 µM; 360,000 compounds, 4.7% hits; in the data active = activity change below about -50%; inconclusive = mostly about -30% to -49%; note: % is set by controls: 0 for no effect and ±100 for the full control effect
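Secreted IL-1B measured by AlphaLISA bead assay after 16 h compound exposure of THP-1 cells; compounds (final up to 57.5 uM) added 1 h before LPS (250 ng/mL) and ATP (1.25 mM) stimulation; lower signal means less secretion.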
HepG2 viability – HepG2 cytotoxicity, counter-screen for TGF-b inhibitors; AID 588856; HepG2 CAGA-GFP viability, ATP luminescence, 18 h; 410,000 compounds, 0.76% hits; Potency, µM (titrated, usually from 46.1 µM), inactives show at the highest dose activity change, negative = cytotoxicity, actives largely listed as cytotoxic; note: potency is the fitted concentration of half-maximal effect
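CellTiter-Glo luminescence gave cytotoxicity after 18 hours at 37 degrees C. The cells were HepG2 CAGA-GFP in 1% FBS DMEM, stimulated with 500 pg/mL TGF-beta after compound addition. %Activity was normalised to no-cell wells (complete cell-killing) and DMSO (no toxicity), and curves were fitted and classified.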
ASM inhibitor – blocks human secretory acid sphingomyelinase; Potency, µM (titrated, usually from 57.5 µM), inactives show at the top dose activity change, negative = inhibition, most hits filed as inhibitors; AID 504937; 340,000 compounds, 0.006% hits; placental ASM, HMU-PC fluorogenic substrate, 60 min; note: potency is the fitted concentration of half-maximal effect
Target sequence (P17405 47-631 limits assumed): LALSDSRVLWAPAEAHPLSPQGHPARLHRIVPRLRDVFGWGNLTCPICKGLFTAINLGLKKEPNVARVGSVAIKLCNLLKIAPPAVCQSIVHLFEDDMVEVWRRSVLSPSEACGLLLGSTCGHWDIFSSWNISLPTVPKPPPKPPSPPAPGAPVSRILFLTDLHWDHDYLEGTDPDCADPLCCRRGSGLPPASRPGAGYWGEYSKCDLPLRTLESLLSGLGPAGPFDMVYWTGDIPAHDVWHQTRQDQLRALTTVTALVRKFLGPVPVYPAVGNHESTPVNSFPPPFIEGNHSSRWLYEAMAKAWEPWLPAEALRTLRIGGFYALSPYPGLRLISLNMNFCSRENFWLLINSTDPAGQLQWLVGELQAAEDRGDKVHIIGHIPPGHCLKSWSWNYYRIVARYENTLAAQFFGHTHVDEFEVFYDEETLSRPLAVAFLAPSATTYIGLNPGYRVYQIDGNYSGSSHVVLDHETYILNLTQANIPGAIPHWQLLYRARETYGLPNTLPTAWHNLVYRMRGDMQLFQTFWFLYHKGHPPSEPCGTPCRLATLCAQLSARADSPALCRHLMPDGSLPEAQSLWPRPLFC
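Fluorescence read-out (Ex 386 nm, Em 447 nm) after stopping the reaction at pH 10. Enzyme: ASM from human placenta; substrate HMU-PC0, 9 uM final; 60 min, 37 °C. Compound preincubation 10 min, ambient temperature.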
TDP1 cell CPT – DT40-hTDP1 cell growth loss with CPT | chicken DT40 Tdp1-/-;hTDP1 cells + 20 nM CPT, ATP luminescence, 48 h | Potency, µM (series often up to 46.2 µM), for inactives: at the top dose activity change, negative = growth inhibition, most hits filed as inhibitors | AID 686979 | 420,000 compounds, 12% hits; note: potency is the fitted concentration of half-maximal effect; % is set by controls: 0 for no effect and ±100 for the full control effect; nearly all actives have a fitted effect of over 55% in size
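Cell growth measured by CellTiter-Glo luminescence after a minimum 48 h, 37 C compound exposure with 20 nM CPT in Tdp1-knockout DT40 cells stably expressing hTDP1, seeded 400/well; qHTS titration format.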
Numbers without * were called inactive; ? = inconclusive; nt = no result given. Unless noted, calls come from the whole dose curve; as a rule, active = well fitted curve in the direction sought with a large enough effect; inconclusive = small, poorly fitted or top-dose-only effect, or another doubt; inactive = no such curve, though single readings can be large; an effect the other way counts as inactive or inconclusive.

SMILES	DT40 TDP1 no CPT	TGFb inhibitor	IL1B secr inh	HepG2 viability	ASM inhibitor	TDP1 cell CPT
O=C(NN=Cc1cc(Br)c(O)c(Br)c1)c1ccccc1NS(=O)(=O)c1cccs1	3%	2%	26	2%	16%	5%
Cc1cc(O)c(C(C)C)cc1NC(=S)Nc1cc(C(C)C)c(O)cc1C	?	10µM*	-55*	4%	-1%	?
CN(C)S(=O)(=O)c1ccc(N2CCCC2)c(C(=O)NC2CCCCC2)c1	-12%	5%	-19	0%	5%	-15%
O=C(Nc1nnc(-c2ccco2)o1)C1CC1	-2%	-8%	-7	0%	6%	2%
O=C(Nc1ccccc1)C(Cl)C(=O)c1ccccc1 (stereo unspecified)	8.2µM*	-34%	?	-119%	-2%	6.5µM*
CNc1cnc(-c2ccc(O)c(OC)c2)cn1	?	-9%	-61*	-21%	nt	16µM*
NC(=S)N=Nc1c(O)n(Cc2ccccc2)c2ccccc12	6.5µM*	-14%	11	-38%	-6%	5.8µM*
O=C1Cc2cc(S(=O)(=O)Nc3cccc([N+](=O)[O-])c3)cc3c2N1CCC3	1%	-2%	10	-17%	-1%	-21%
CN(C)c1cc2c3ccccc3ccc2c2ccccc12	16µM*	-18%	nt	-45%	nt	?
O=C1c2cccc3cccc(c23)C(=O)N1Cc1cccnc1	?	-18%	24	22%	5%	1%
Cc1ccc(N2CCN(Cc3nnc(-c4ccc5c(c4)OCO5)o3)CC2)c(C)c1	23µM*	21%	nt	-7%	nt	?
Cc1ccc[n+](C(C)C(=O)Nc2ccc(C)c(C)c2)c1 (stereo unspecified)	-29%	-5%	-16	-13%	2%	?
CCOc1ccccc1C(=O)N[C@H](C(=O)OCc1cc(=O)oc2cc(C)ccc12)C(C)C	16µM*	?	-55*	0%	-2%	6.5µM*
O=C(COC(=O)COc1ccccc1)Nc1cccc([N+](=O)[O-])c1	-12%	-1%	-9	16%	0%	-6%
CC(=O)Nc1cn(-c2ccccc2)nc1-c1ccccc1	10%	-2%	-79*	-9%	1%	1%
CC12CC3CC(C)(C1)CC(C(=O)NC1=NCCS1)(C3)C2	-23%	-28%	0	0%	4%	-2%
COc1ccc(S(=O)(=O)N2CCC(C(=O)N3CCN(C)CC3)CC2)cc1OC	0%	2%	11	5%	3%	16%
CC(O)(c1ccc(F)c(F)c1)c1nc(/C=C/c2ccc(C(F)(F)F)cc2)cs1 (stereo unspecified)	?	?	-20	-119%	nt	?
Cc1ccc(NC(=O)C2CC(=O)N(c3ccc(OC(C)C)cc3)C2)cc1 (stereo unspecified)	-17%	-29%	nt	-24%	nt	?
NS(=O)(=O)c1ccc(CCNc2nn3c(-c4cccc(OC(F)(F)F)c4)cnc3s2)cc1	13µM*	?	-84*	-24%	nt	12µM*
S=C(NCCc1ccccc1)Nc1nccs1	15µM*	-4%	17	-4%	-5%	?
Cc1noc(C)c1S(=O)(=O)N1CCN(S(=O)(=O)c2ccccc2C#N)CC1	-9%	-4%	5	6%	2%	4%
CCOc1ccc(-n2ccc(=O)c(C(=O)O)n2)cc1	11%	0%	57	-5%	0%	7%
Cc1cc(C)n(CCOc2ccc(Br)cc2)n1	7%	-3%	-27	-5%	0%	-15%
O=C(CCNC(=O)C1CCN(S(=O)(=O)c2ccccc2)CC1)NCc1ccncc1	0%	1%	1	1%	-1%	-5%
SMILES	DT40 TDP1 no CPT	TGFb inhibitor	IL1B secr inh	HepG2 viability	ASM inhibitor	TDP1 cell CPT
Cc1nc2c(-c3ccccc3)c(C)nn2c(C)c1CCC(=O)NCc1ccccc1Cl	?	-15%	nt	-9%	nt	-21%
Cc1cc(C)cc(NC(=O)CN2C(=O)CSc3ccc(S(=O)(=O)N(C)C)cc32)c1	16µM*	?	nt	-10%	nt	21µM*
S=c1[nH]nc(-c2ccccc2Cl)n1CC1CCCO1 (stereo unspecified)	0%	-9%	19	-1%	1%	-1%
CCOC(=O)c1cc(S(=O)(=O)N2CCN(c3ccccc3OC)CC2)cn1C	?	-25%	28	-5%	-1%	-10%
COc1ccc(-c2cc(-c3ccccc3)c(C#N)c(S(C)(=O)=O)n2)cc1	?	-3%	-96*	-10%	233%	?
CC(=O)N1CCN(Cc2cc(=O)oc3ccccc23)CC1	3%	0%	14	-28%	nt	7%
CCOc1cc(N2CCOCC2)c(OCC)cc1NC(=O)COc1cccc(CC)c1	8.2µM*	-20%	15	-17%	-9%	18µM*
CC1(c2nnc(-c3ccccc3)o2)CC(c2ccc([N+](=O)[O-])cc2)=NO1 (stereo unspecified)	18µM*	21%	10	2%	0%	?
COc1ccc2[nH]c(C)c(CCNC(=S)Nc3cccc(C)c3C)c2c1	21µM*	?	8	-43%	-6%	?
Cc1nn(CCC(=O)Nc2ccc(Cl)cc2)c(C)c1S(=O)(=O)N1CCCCC1	15µM*	?	nt	-22%	nt	21µM*
COC(=O)c1scc(-c2ccc(C)cc2)c1S(=O)(=O)N1CCN(c2cccc(OC)c2)CC1	5.8µM*	?	nt	-22%	nt	9.2µM*
O=C1CN(C(=O)c2ccc(S(=O)(=O)N3CCCC3)cc2)C(c2ccccc2)c2cc(Br)ccc2N1 (stereo unspecified)	?	?	nt	-29%	nt	15µM*
O=C(CCCn1c(=O)c2sccc2n(CC(=O)OCc2ccccc2)c1=O)NCc1ccco1	?	0%	-17	-3%	1%	-21%
O=C(Nc1ccc2c(c1)OCO2)C1Cc2c(-c3ccc(Cl)cc3)ccnc2O1 (stereo unspecified)	?	?	-53*	-39%	nt	?
Cn1c(N)c(C(=O)COC(=O)c2ccc(Cl)c(S(=O)(=O)N3CCCC3)c2)c(=O)n(C)c1=O	-21%	-11%	24	4%	-4%	?
